Test results from PubChem BioAssay (NCATS).
Results filed as inconclusive are left out. Activity calls are given as the source filed them. Calls follow the shape of the dose curve; as a rule, active = well fitted curve in the direction sought with a large enough effect; inconclusive = small, poorly fitted or top-dose-only effect, or another doubt; inactive = no such curve, though single readings can be large; an effect the other way counts as inactive or inconclusive.

Key:
[1] = biological target: Glutathione peroxidase 1 (Homo sapiens) (UniProt P07203); experiment: Primary qHTS Assay for Inhibitors of Recombinant Selenoprotein Glutathione Peroxidase 1 (GPX1) (AID 1845191); also: nearly all actives have a fitted effect of over 65% in size; as to activity, negative = inhibition: % is scaled to controls: 0 for no effect and ±100 for the full control effect
Glutathione peroxidase 1 (Homo sapiens), sequence (P07203 whole entry, looked up): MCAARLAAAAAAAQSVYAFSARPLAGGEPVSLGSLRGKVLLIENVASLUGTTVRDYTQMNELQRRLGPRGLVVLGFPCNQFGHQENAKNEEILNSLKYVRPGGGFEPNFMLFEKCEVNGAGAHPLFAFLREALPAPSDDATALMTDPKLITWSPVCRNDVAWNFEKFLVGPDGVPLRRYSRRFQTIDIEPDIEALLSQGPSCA
In short: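 GR-coupled assay: compounds preincubated 30 min at room temperature with GPX1, then reaction started with CHP; final 10 nM GPX1, 1 mM GSH, 0.5 mM CHP, 0.5 mM NADPH, 100 nM GR, 0.01% BSA, pH 7.5 Tris buffer. NADPH fluorescence (340/450 nm) read at 0 and 15 min.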

[2] = biological target: Phospholipid hydroperoxide glutathione peroxidase GPX4 (Homo sapiens) (UniProt P36969); experiment: Primary qHTS Assay for Inhibitors of Recombinant Selenoprotein Glutathione Peroxidase 4 (GPX4) (AID 1845192); also: nearly all actives have a fitted effect of over 65% in size; as to activity change, negative = inhibition: series mostly up to about 50 µM; % is scaled to controls: 0 for no effect and ±100 for the full control effect
Phospholipid hydroperoxide glutathione peroxidase GPX4 (Homo sapiens), sequence (P36969 whole entry, looked up): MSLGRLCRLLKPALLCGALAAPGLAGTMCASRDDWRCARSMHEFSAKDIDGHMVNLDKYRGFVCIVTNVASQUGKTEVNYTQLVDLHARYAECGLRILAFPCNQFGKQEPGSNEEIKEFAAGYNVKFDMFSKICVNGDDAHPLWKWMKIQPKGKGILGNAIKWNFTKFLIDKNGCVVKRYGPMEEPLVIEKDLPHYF
In short: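 GR-coupled assay: recombinant GPX4 preincubated 30 min with compound at room temperature; final 200 nM GPX4, 1 mM GSH, 0.5 mM cumene hydroperoxide, 0.5 mM NADPH, 100 nM GR, 0.01% BSA, pH 7.5 Tris. NADPH fluorescence (340/450 nm) read at 0 and 15 min.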

[3] = biological target: Luciferin 4-monooxygenase (Photinus pyralis) (UniProt P08659); experiment: Primary firefly luciferase (FLuc) qHTS assay for identification of artifact compounds. (AID 1845220); also: nearly all actives have a fitted effect of over 60% in size;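 as to activity change, negative = inhibition: series mostly up to about 54 µM; plate controls were DMSO vehicle for no effect and no enzyme for full effect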
In short: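 Enzymatic FLuc inhibition assay: compounds pre-exposed to luciferin/ATP (10 uM each) for 15 min, then purified P. pyralis enzyme at 10 nM added. Read-out: luminescence at 5 min.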

[4] = test system: Nanoluciferase (engineered Oplophorus gracilirostris luciferase); experiment: Primary Nanoluciferase (NLuc) qHTS assay for identification of artifact compounds. (AID 1845222);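 also: NLuc secreted into diluted conditioned medium of S16 cells; series mostly up to about 54 µM; 0% = DMSO and -100% = no enzyme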
In short: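 S16 cell supernatant NLuc, 1:55; cpds qHTS; 15 min RT dark; Nano-Glo substrate 1:100, 5 min; luminescence; Hill fit of % inhibition.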

[5] = Primary redox qHTS assay for identification of artifact compounds. (AID 1845223);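 also: 0% = DMSO and 100% = reference compound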
In short: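 Amplex Red (25 uM) and HRP (250 mU/mL) in HBSS, with compounds for 15 min, then 250 uM DTT for 30 min, room temperature, dark. Fluorescence 525/598 nm read; normalized to DMSO and 10 uM DA3003; Hill fit.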

O=C(/C=C/c1ccc(O)cc1)O[C@H]1[C@@H]2C=CO[C@@H](O[C@@H]3O[C@H](CO)[C@@H](O)[C@H](O)[C@H]3O)[C@@H]2[C@@]2(CO)O[C@@H]12
inactive: Potency [1] | Potency [2] | Potency [3] | Potency [4] | Potency [5]

CC1CCC2C(C)(C)C(O)CCC2(C)C12Cc1c(O)cc3c(c1O2)CN=C3N (stereo not given)
inactive: Potency [1] | Potency [2] | Potency [3] | Potency [4] | Potency [5]

CC(=O)O[C@H]1[C@H](Oc2ccccc2COC(=O)C2(O)C=CCCC2=O)O[C@H](CO)[C@@H](O)[C@@H]1O (stereo not given in full)
inactive: Potency [1] | Potency [2] | Potency [3] | Potency [4] | Potency [5]

C[C@@H]1O[C@@H](O[C@H]2[C@H](OC(C#N)c3ccc(O)cc3)O[C@H](CO)[C@@H](O)[C@@H]2O)[C@H](O)[C@H](O)[C@H]1O (stereo not given in full)
inactive: Potency [1] | Potency [2] | Potency [3] | Potency [4] | Potency [5]

C=C(C)C(=O)O[C@H]1C[C@@](C)(OC(C)=O)[C@@]2(O)CC[C@@](C)(O)[C@H](OC(C)=O)[C@@]23OC(=O)C(COC)=C13
inactive: Potency [1] | Potency [2] | Potency [3] | Potency [4] | Potency [5]

C[C@@H]1C(=O)O[C@H]2CC34[C@H]5C[C@@H](C(C)(C)C)C36[C@@H](OC(=O)[C@@H]6O)OC4(C(=O)O5)[C@]21O (stereo not given in full)
inactive: Potency [1] | Potency [2] | Potency [3] | Potency [4] | Potency [5]

COC1C2=C(COC2=O)C2(C)CCCC(C)(CO)C2C1OC(=O)c1ccccc1 (stereo not given)
inactive: Potency [1] | Potency [2] | Potency [3] | Potency [4] | Potency [5]

COC(=O)C1C(c2ccc(O)cc2)C(C(=O)OC)C1c1ccc(O)cc1 (stereo not given)
inactive: Potency [1] | Potency [2] | Potency [3] | Potency [4] | Potency [5]

C=C1C(=O)OC2CC(C)=C(C(C)CCCO[C@@H]3O[C@H](CO)[C@@H](O)[C@H](O)[C@H]3O)C(O)C12 (stereo not given in full)
inactive: Potency [1] | Potency [2] | Potency [3] | Potency [4] | Potency [5]

CC(/C=C/[C@]1(O)[C@@]2(C)CO[C@@]1(C)C[C@@H](O)C2)=C\C(=O)O[C@@H]1O[C@H](CO)[C@@H](O)[C@H](O)[C@H]1O
inactive: Potency [1] | Potency [2] | Potency [3] | Potency [4] | Potency [5]

C/C=C(\C)C(=O)OC[C@H]1O[C@H](O[C@H]2O[C@H](CO)[C@@H](OC(=O)/C(C)=C/C)[C@H](O)[C@H]2O[C@@H]2O[C@H](CO)[C@@H](O)[C@H](O)[C@H]2O)[C@H](O[C@@H]2O[C@H](CO)[C@@H](O)[C@H](O)[C@H]2O)[C@@H](O)[C@@H]1O
inactive: Potency [1] | Potency [2] | activity change, negative = inhibition [3] 1.93% [at 11.6 µM] | activity, negative = inhibition [4] 0% [at 11.6 µM] | redox activity (% of DA3003) [5] 3.6% [at 11.5 µM]

COc1cc(C2Oc3c(O)cc(CCCO)cc3C2CO)ccc1O[C@H]1O[C@H](C)[C@@H](O)[C@H](O)[C@@H]1O (stereo not given in full)
inactive: Potency [1] | Potency [2] | Potency [3] | Potency [4] | Potency [5]

CC1(C)CCC[C@@]2(C)[C@H]1[C@H](O)C=C1COC(=O)[C@@]12O
inactive: Potency [1] | Potency [2] | Potency [3] | Potency [4] | Potency [5]

CC(=O)c1c(C)cc(O)cc1O[C@@H]1O[C@H](CO)[C@@H](O)[C@H](O)[C@H]1O
inactive: Potency [1] | Potency [2] | Potency [3] | Potency [4] | Potency [5]

COc1c(OC2OC(CO)C(O)C(O)C2O)ccc(O)c1C(=O)OCc1ccccc1O[C@@H]1O[C@H](CO)[C@@H](O)[C@H](O)[C@H]1O (stereo not given in full)
inactive: Potency [1] | Potency [2] | Potency [3] | Potency [4] | Potency [5]

CC1=CC(=O)CC(C)(C)C1(O)CCC(C)O (stereo not given)
inactive: Potency [1] | Potency [2] | Potency [3] | Potency [4] | Potency [5]

C=C1CCC2C(C)(C(=O)O)CC(O)CC2(C)C1CC/C(C)=C/C(=O)O (stereo not given)
inactive: Potency [1] | Potency [2] | Potency [3] | Potency [4] | Potency [5]

CC(=O)c1c(C)cc(O[C@@H]2O[C@H](CO)[C@@H](O)[C@H](O)[C@H]2O)cc1O
inactive: Potency [1] | Potency [2] | Potency [3] | Potency [4] | Potency [5]

COc1cc(C(O)C(CO)Oc2ccc(CCCO[C@@H]3O[C@@H](C)[C@H](O)[C@@H](O)[C@H]3O)cc2OC)ccc1O (stereo not given in full)
inactive: Potency [1] | Potency [2] | Potency [3] | Potency [4] | Potency [5]

NC(=O)c1ccc(OCC2NC(=O)C3CCCN3C2=O)cc1 (stereo not given)
inactive: Potency [1] | Potency [2] | Potency [3] | Potency [4] | Potency [5]

CNC(=O)Nc1ccc(OC)c(NC(=O)NC(=O)c2cc(F)c(F)cc2Cl)c1
inactive: Potency [1] | Potency [2] | Potency [3] | Potency [4] | Potency [5]

C/C(=C/CO)CC[C@@H]1[C@@]2(C)CCC[C@](C)(C(=O)O)C2CC[C@@]1(C)O (stereo not given in full)
inactive: Potency [1] | Potency [2] | Potency [3] | Potency [4] | Potency [5]

C[C@@H]1C[C@H](O[C@@H]2O[C@H](CO[C@@H]3OC[C@](O)(CO)[C@H]3O)[C@@H](O)[C@H](O)[C@H]2O)CC(C)(C)[C@H]1/C=C/[C@@H](C)O
inactive: Potency [1] | Potency [2] | Potency [3] | Potency [4] | Potency [5]
